Reference: PubChem BioAssay (NCI)
About 83,000 compounds went through this panel and 20% of them were active in at least one assay; those are over-represented in the sample as a whole.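 Assay: single dose, 48 h. Readout: percent growth (0 = no net growth; negative = cell death). Active: <10.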 The source made the active and inactive calls.

These compounds were tested on HS 578T breast (assay: NCI-60 one-dose screen, 48 h (100 = growth as untreated, 0 = no growth, -100 = all killed)). Conditions: 10 µM unless noted.

SMILES | growth
CNC(=O)c1cc(Oc2ccc3nc(NC(=O)Nc4ccc(F)cc4F)sc3c2)ccn1 | 44.5% (inactive)
CCOC(=O)c1c2c(n3ccc(NC(=O)CCN4CCCC4)cc13)C(=O)c1ncccc1C2=O | -43.9% (active)
CNC(=O)c1cc(Oc2ccc3nc(NC(=O)c4cc(C(F)(F)F)cc(C(F)(F)F)c4)sc3c2)ccn1 | 32.1% (inactive)
CC(=O)CC(=O)c1ccccc1.[Cu+2] | 119% (inactive)
O=c1c2cccc3c(N4CCOCC4)ccc(c32)c2nc3ccccc3n12 | 40.2% (inactive)
CN(C)C(=O)OCc1ccc2c(Cl)cc(Cl)c(O)c2n1 | 71.8% (inactive)
COc1ccc(-c2ccc(-c3ccc(C(=N)N)nc3)s2)cc1 | -47.5% (active)
CN1CCN(c2ccc(Nc3ncc4[nH]c(=O)n(Cc5ccccc5N)c4n3)cc2)CC1 | 69.8% (inactive)
NC(=N\N=C/c1ccc(Cl)cc1Cl)/C(N)=N\N=C/c1ccc(Cl)cc1Cl | 33.2% (inactive)
C=C1C(=O)O[C@H]2[C@H]1CC/C(COC(=O)NCc1ccc(Cn3c(=O)sn(CCCC)c3=O)cc1)=C\CC[C@@]1(C)O[C@@H]21 | 78.2% (inactive)
FC(F)(F)c1cccc(-c2nnn(Cc3cc(-c4cccc(Cl)c4)no3)n2)c1 | 107% (inactive)
O=C(c1ccc(F)cc1)C1CCN(CCn2c(=O)[nH]c3ccccc3c2=O)CC1 | 108% (inactive)
Cc1ccc(C2(C)NC(=O)N(CC(=O)Nc3cccc(C)c3)C2=O)cc1 (configuration not stated) | 102% (inactive)
COc1ccc(C(=O)C2OC3=C(C(=O)CC(C)(C)C3)C2c2cccc(Oc3ccccc3)c2)cc1 (configuration not stated) | 93.4% (inactive)
CC1(C)C2=C(C(=O)N1Cc1ccccc1)C(c1ccco1)N(C(=O)C1CCC1)CCN2 (configuration not stated) | 121% (inactive)
Cc1nn(-c2ccccc2)c(Oc2ccccc2)c1/C=N/NC(=O)Cn1c(=O)sc2ccccc21 | 67.6% (inactive)
CCN1C(=O)N(CC)C2C1NC(=S)N2/N=C/C=C/c1cccs1 (configuration not stated) | 16.5% (inactive)
O=C(Nc1ncc(Cc2ccc(Cl)cc2)s1)c1ccc2c(c1)OCCO2 | 23.6% (inactive)
C#Cc1ccc(NC(=O)Cc2ccc(/C=C/C(=O)c3nccn3C)cc2)cc1 | 35.7% (inactive)

SMILES | growth
CCOC(=O)c1cnc2sc(-c3ccc(OC)cc3)nc2c1Cl | 89.3% (inactive)
COc1ccc2c(O)cc3c(c2c1)[C@H](CCl)CN3C(=O)c1cc2cc(NC(=O)CCN3CCOCC3)ccc2[se]1 | 5.52% (active)
Oc1ccc(Cc2ccc(O)c3ncccc23)c2cccnc12 | 36.6% (inactive)
CO[C@]12C=C/C(=C(/C(=O)OCc3cccnc3)C(=O)CCCCCCCC[C@]3(OC)C=C/C(=C(/C(=O)OCc4cccnc4)C(=O)CCCCCCCC1)O3)O2 | 30.6% (inactive)
CC(C)=CCC[C@](C)(O)C1CC[C@]2(C)[C@@H]1CC[C@@H]1[C@@]3(C)CC/C(=N\OCCC#N)C(C)(C)[C@@H]3CC[C@]12C (some centres not stated) | 92.9% (inactive)
Cn1cc(-c2ccc3c(Nc4cccc(NC(=O)Nc5cccc(F)c5)c4)ncnc3c2)cn1 | 29.8% (inactive)
O=c1oc2ccccc2cc1-c1nn(-c2ccccc2)cc1/C=N/Nc1nc(-c2ccccc2)c(N=Nc2ccccc2)s1 | 87.5% (inactive)
CCCNNC(=O)c1ccc(CNC(=O)/C=C/c2ccccc2)cc1 | 47.3% [2.5 µM] (inactive)
C=C(CNCCO)[C@@H]1CC[C@]2(CO)CC[C@]3(C)[C@H](CC[C@@H]4[C@@]5(C)CCC(NCCO)C(C)(C)[C@@H]5CC[C@]43C)[C@@H]12 (some centres not stated) | 78.2% (inactive)
COc1cccc(-c2cc(-c3ccc(Nc4nc(Nc5ccc(Cl)cc5)nc(Nc5ccc(Cl)cc5)n4)cc3)nc(N)c2C#N)c1 | 14.1% (inactive)
CC(C)C(=O)Nc1ncc(C(=O)NCCN(Cc2ccccc2)C(=O)c2ccc(S(=O)(=O)Nc3ccccc3)cc2)s1 | 87.1% (inactive)
CN1CCN(Cc2ccc(NC(=O)c3cncc(C#Cc4cnc(N)c5ccc(C#N)cc45)c3)cc2C(F)(F)F)CC1 | -32.1% (active)
COc1ccc2c(c1)c(-c1nc(-c3cn(C)c4ccncc34)cs1)cn2C | 104% (inactive)
O=C(OCC(O)(CO)C(=O)NC12CC3CC(CC(C3)C1)C2)c1ccc(Cl)cc1 (configuration not stated) | 88.5% (inactive)
Cn1ccnc1C(=O)/C=C/c1ccc(CC(=O)Nc2cc(F)c(F)c(F)c2)cc1 | 13% (inactive)
Cc1ccc(Nc2cc(N)nc(N)n2)cc1 | 100% (inactive)
Cc1nc2ccccc2c(/C=C/c2ccc(Cl)cc2)c1C(=O)/C=C/c1ccccc1 | 25% (inactive)
NS(=O)(=O)Oc1cccc(-c2nc3sccn3c2-c2ccccc2)c1 | 47% (inactive)

What follows are compounds tested on NCI/ADR-RES ovarian in the same assay as above. Conditions: 10 µM unless noted.

SMILES | growth
CNC(=O)c1cc(Oc2ccc3nc(NC(=O)Nc4ccc(F)cc4F)sc3c2)ccn1 | 45.5% (inactive)
CCOC(=O)c1c2c(n3ccc(NC(=O)CCN4CCCC4)cc13)C(=O)c1ncccc1C2=O | 27.3% (inactive)
CNC(=O)c1cc(Oc2ccc3nc(NC(=O)c4cc(C(F)(F)F)cc(C(F)(F)F)c4)sc3c2)ccn1 | 12.9% (inactive)
CC(=O)CC(=O)c1ccccc1.[Cu+2] | 104% (inactive)
O=c1c2cccc3c(N4CCOCC4)ccc(c32)c2nc3ccccc3n12 | 93.9% (inactive)
CN(C)C(=O)OCc1ccc2c(Cl)cc(Cl)c(O)c2n1 | 14.8% (inactive)
COc1ccc(-c2ccc(-c3ccc(C(=N)N)nc3)s2)cc1 | 25.5% (inactive)
CN1CCN(c2ccc(Nc3ncc4[nH]c(=O)n(Cc5ccccc5N)c4n3)cc2)CC1 | 102% (inactive)
NC(=N\N=C/c1ccc(Cl)cc1Cl)/C(N)=N\N=C/c1ccc(Cl)cc1Cl | 82.3% (inactive)
C=C1C(=O)O[C@H]2[C@H]1CC/C(COC(=O)NCc1ccc(Cn3c(=O)sn(CCCC)c3=O)cc1)=C\CC[C@@]1(C)O[C@@H]21 | 103% (inactive)
FC(F)(F)c1cccc(-c2nnn(Cc3cc(-c4cccc(Cl)c4)no3)n2)c1 | 108% (inactive)
O=C(c1ccc(F)cc1)C1CCN(CCn2c(=O)[nH]c3ccccc3c2=O)CC1 | 102% (inactive)
Cc1ccc(C2(C)NC(=O)N(CC(=O)Nc3cccc(C)c3)C2=O)cc1 (configuration not stated) | 94.8% (inactive)
COc1ccc(C(=O)C2OC3=C(C(=O)CC(C)(C)C3)C2c2cccc(Oc3ccccc3)c2)cc1 (configuration not stated) | 92.7% (inactive)
CC1(C)C2=C(C(=O)N1Cc1ccccc1)C(c1ccco1)N(C(=O)C1CCC1)CCN2 (configuration not stated) | 100% (inactive)
COc1ccc(Nc2nccc(Nc3ccc4[nH]ncc4c3)n2)cc1 | 17.7% (inactive)
Cc1nn(-c2ccccc2)c(Oc2ccccc2)c1/C=N/NC(=O)Cn1c(=O)sc2ccccc21 | 44.4% (inactive)
CCN1C(=O)N(CC)C2C1NC(=S)N2/N=C/C=C/c1cccs1 (configuration not stated) | 4.47% (active)
O=C(Nc1ncc(Cc2ccc(Cl)cc2)s1)c1ccc2c(c1)OCCO2 | 10.9% (inactive)
C#Cc1ccc(NC(=O)Cc2ccc(/C=C/C(=O)c3nccn3C)cc2)cc1 | 34.5% (inactive)

SMILES | growth
CN(C)CCOc1nc2c3cc([N+](=O)[O-])ccc3nn2c2ccccc12 | 37% (inactive)
CCN(CC)CCCC(Nc1c2ccc(Cl)cc2nc2ccc(OC)cc12)c1ccncc1 (configuration not stated) | 81.4% (inactive)
CCOC(=O)c1cnc2sc(-c3ccc(OC)cc3)nc2c1Cl | 90% (inactive)
COc1ccc2c(O)cc3c(c2c1)[C@H](CCl)CN3C(=O)c1cc2cc(NC(=O)CCN3CCOCC3)ccc2[se]1 | -34.4% (active)
Oc1ccc(Cc2ccc(O)c3ncccc23)c2cccnc12 | 20.2% (inactive)
CO[C@]12C=C/C(=C(/C(=O)OCc3cccnc3)C(=O)CCCCCCCC[C@]3(OC)C=C/C(=C(/C(=O)OCc4cccnc4)C(=O)CCCCCCCC1)O3)O2 | -23.9% (active)
CC(C)=CCC[C@](C)(O)C1CC[C@]2(C)[C@@H]1CC[C@@H]1[C@@]3(C)CC/C(=N\OCCC#N)C(C)(C)[C@@H]3CC[C@]12C (some centres not stated) | 97.7% (inactive)
Cn1cc(-c2ccc3c(Nc4cccc(NC(=O)Nc5cccc(F)c5)c4)ncnc3c2)cn1 | 78% (inactive)
O=c1oc2ccccc2cc1-c1nn(-c2ccccc2)cc1/C=N/Nc1nc(-c2ccccc2)c(N=Nc2ccccc2)s1 | 63.7% (inactive)
CCCNNC(=O)c1ccc(CNC(=O)/C=C/c2ccccc2)cc1 | 21% [2.5 µM] (inactive)
C=C(CNCCO)[C@@H]1CC[C@]2(CO)CC[C@]3(C)[C@H](CC[C@@H]4[C@@]5(C)CCC(NCCO)C(C)(C)[C@@H]5CC[C@]43C)[C@@H]12 (some centres not stated) | 95% (inactive)
COc1cccc(-c2cc(-c3ccc(Nc4nc(Nc5ccc(Cl)cc5)nc(Nc5ccc(Cl)cc5)n4)cc3)nc(N)c2C#N)c1 | 73.3% (inactive)
CC(C)C(=O)Nc1ncc(C(=O)NCCN(Cc2ccccc2)C(=O)c2ccc(S(=O)(=O)Nc3ccccc3)cc2)s1 | 101% (inactive)
CN1CCN(Cc2ccc(NC(=O)c3cncc(C#Cc4cnc(N)c5ccc(C#N)cc45)c3)cc2C(F)(F)F)CC1 | -13.6% (active)
COc1ccc2c(c1)c(-c1nc(-c3cn(C)c4ccncc34)cs1)cn2C | 10.2% (inactive)
O=C(OCC(O)(CO)C(=O)NC12CC3CC(CC(C3)C1)C2)c1ccc(Cl)cc1 (configuration not stated) | 98.6% (inactive)
Cn1ccnc1C(=O)/C=C/c1ccc(CC(=O)Nc2cc(F)c(F)c(F)c2)cc1 | -29.8% (active)
Cc1ccc(Nc2cc(N)nc(N)n2)cc1 | 95% (inactive)
Cc1nc2ccccc2c(/C=C/c2ccc(Cl)cc2)c1C(=O)/C=C/c1ccccc1 | 0.775% (active)
NS(=O)(=O)Oc1cccc(-c2nc3sccn3c2-c2ccccc2)c1 | 48.1% (inactive)
